From PubChem BioAssay (EPA / NIEHS)
Results filed as inconclusive are left out. Calls of active or inactive are those of the source. How the source made its calls, unless noted: active means hit-call score of the fitted dose curve at least 0.9, where 1 is the maximum; inconclusive means response in the unintended direction; inactive means score below 0.9.

Legend:
[1] = TOX21_p53_BLA_p2_viability: Viability Assessment in the Tox21 HCT-116 p53 Agonism Beta-lactamase Assay, Phase 2 (AID 2283591);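 further: actives lower the ATP signal meaning cytotoxicity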
In short: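 Cytotoxicity readout: CellTiter-Glo ATP luminescence, 30 min at room temperature, after the beta-lactamase read. Cells were HCT116 exposed 16 h at 37C to compounds pin-transferred at 217-fold dilution from DMSO stocks.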

[2] = target: Cellular tumor antigen p53 (Homo sapiens) (UniProt P04637); assay: TOX21_p53_BLA_p2_ratio: Tox21 HCT-116 p53 Agonism Beta-lactamase Assay, Ratio, Phase 2 (AID 2283592)
Sequence of Cellular tumor antigen p53 (Homo sapiens) (P04637 whole entry, looked up): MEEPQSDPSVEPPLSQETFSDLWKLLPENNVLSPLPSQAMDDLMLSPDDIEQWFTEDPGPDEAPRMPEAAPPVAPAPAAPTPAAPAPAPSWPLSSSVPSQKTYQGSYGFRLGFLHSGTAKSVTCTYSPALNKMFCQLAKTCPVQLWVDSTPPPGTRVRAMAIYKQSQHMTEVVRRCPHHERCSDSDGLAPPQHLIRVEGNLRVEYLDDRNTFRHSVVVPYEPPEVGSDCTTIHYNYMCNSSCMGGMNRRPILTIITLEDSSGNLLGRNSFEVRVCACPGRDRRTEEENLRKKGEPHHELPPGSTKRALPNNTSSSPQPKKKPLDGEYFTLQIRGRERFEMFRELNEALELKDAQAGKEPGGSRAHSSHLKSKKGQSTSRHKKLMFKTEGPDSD
In short: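 First, HCT116 reporter cells settle for 5 h at 37C. Next, DMSO compound solutions are pinned in (217-fold dilution) and left 16 h. Finally, CCF4-AM substrate is loaded 2 h at room temperature and the 460/530 nm ratio read.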

[3] = TOX21_p53_BLA_p3_viability: Viability Assessment in the Tox21 HCT-116 p53 Agonism Beta-lactamase Assay, Phase 3 (AID 2283593);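 further: cells exposed to compound for 16 h before reading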
In short: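 Cellular ATP was quantified by CellTiter-Glo luminescence, read after 30 min at room temperature. Beforehand, HCT116 cells (4000/well) received compound 5 h post-seeding, 217-fold diluted from DMSO, then incubated 16 h at 37C.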

[4] = target: Cellular tumor antigen p53 (Homo sapiens) (UniProt P04637); assay: TOX21_p53_BLA_p5_ratio: Tox21 HCT-116 p53 Agonism Beta-lactamase Assay, Ratio, Phase 5 (AID 2283599)
In short: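 Beta-lactamase reporter ratio (blue 460 nm over green 530 nm, 405 nm excitation) after 2 h CCF4-AM loading, in HCT-116 cells exposed 16 h at 37 C to compounds pinned at 217-fold dilution. Increases relative to DMSO baseline scored.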

[5] = TOX21_p53_BLA_p5_viability: Viability Assessment in the Tox21 HCT-116 p53 Agonism Beta-lactamase Assay, Phase 5 (AID 2283600)
In short: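 Decreased CellTiter-Glo luminescence denotes lost viability. Exposure: 16 h at 37C, 5% CO2, with compounds from DMSO stocks diluted 217-fold in wells of 4000 cells.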

[6] = target: Cellular tumor antigen p53 (Homo sapiens) (UniProt P04637); assay: TOX21_p53_BLA_p4_ratio: Tox21 HCT-116 p53 Agonism Beta-lactamase Assay, Ratio, Phase 4 (AID 2283601)
In short: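 Signal is the blue/green (460nm/530nm) ratio of cleaved versus uncleaved CCF4-AM substrate, read after 2 h substrate loading. Cells were HCT116 carrying the p53-responsive beta-lactamase reporter, dosed 16 h at 37C, 5% CO2; CellTiter-Glo measured in parallel.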

[7] = ACEA_ER_AUC_viability: ACEA Biosciences xCELLigence Real-Time Cell Analysis on Estrogen Receptor Agonism for Viability (AID 2283782);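 further: hit means loss of impedance signal meaning reduced cell growth or viability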
In short: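 Viability endpoint: reduced impedance area under the curve relative to DMSO, recorded by real-time electrode sensing over ~80 h of continuous exposure. Duplicate plates of T47D in hormone-depleted medium; eight concentrations, 1:4 dilutions, 100 uM maximum.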

[8] = CCTE_Harrill_HTTr_Viability_MCF7: CCTE's 6-hour Cell Viability Assessment for the High-Throughput Transcriptomics (HTTr) Platform, in MCF-7 cells cultured in DMEM + 10% fetal bovine serum, Harrill Lab (AID 2284010; active means hit-call score of the fitted dose curve at least 0.9, where 1 is the maximum; inactive means score below 0.9)
In short: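 Eight-point concentration series, six-hour exposure. Propidium iodide exclusion imaged to assess membrane integrity as a cytotoxicity readout; bidirectional fitting was done with DMSO as negative control and activity baseline.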

[9] = CCTE_Harrill_HTTr_Apoptosis_MCF7: CCTE's 6-hour Apoptosis Assessment for the High-Throughput Transcriptomics (HTTr) Platform, in MCF-7 cells cultured in DMEM + 10% fetal bovine serum, Harrill Lab (AID 2284011; active means hit-call score of the fitted dose curve at least 0.9, where 1 is the maximum; inactive means score below 0.9)
In short: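 MCF-7 cells in DMEM + 10% FBS exposed 6 h to chemicals over an eight-point dilution series. Caspase-3/7 activation imaged by high-content CellEvent Green staining; fitted bidirectionally versus DMSO.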

[10] = CCTE_Harrill_HTTr_CellCount_MCF7: CCTE's Cell Proliferation Assessment for the High-Throughput Transcriptomics (HTTr) Platform, Harrill Lab (AID 2284012);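 further: count of Hoechst-stained nuclei per well by high-content imaging in MCF-7 cells; cells exposed to compound for six hours; intended direction is loss of nuclei count meaning fewer cells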
In short: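 For this full-screen endpoint, MCF-7 cultures received eight compound dilutions for six hours. Well nuclei counts from Hoechst imaging were analyzed relative to DMSO.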

Measured: outcome

Cc1cc(C)c(NC(=O)CN(CC(=O)O)CC(=O)O)c(C)c1Br
inactive: [1] | [2] | [3] | [4] | [5] | [6]

COC(=O)CC#N
inactive: [1] | [2] | [3] | [6]

CN(C)CCCNCCC#N
inactive: [1] | [2] | [3] | [5] | [6] | [7]

CC(=O)CC(C)=O
inactive: [1] | [2] | [3] | [5]

CO/N=C(\C(=O)N[C@@H]1C(=O)N2C(C(=O)OCOC(=O)C(C)(C)C)=C(/C=C\c3scnc3C)CS[C@H]12)c1csc(N)n1
inactive: [1] | [2] | [3] | [4] | [6]

CC(=O)Nc1ccc(N)cc1
inactive: [1] | [2] | [3] | [6]

CCCOCCOCCO
inactive: [1] | [2] | [3] | [4] | [6]

c1cnccn1
inactive: [1] | [2] | [3] | [5]

O=C(O)[C@H](O)[C@@H](O)[C@H](O[C@@H]1O[C@H](CO)[C@H](O)[C@H](O)[C@H]1O)[C@H](O)CO
inactive: [1] | [2] | [3] | [5]

C=C(C)C1CCC(C)(O)CC1 (centres undefined)
not listed: [7]
inactive: all other assays above

Nc1ccc2cc(S(=O)(=O)O)cc(O)c2c1
inactive: [1] | [2] | [3] | [4] | [6]

CC(=O)OCC(=O)[C@@]12OC3(CCCC3)O[C@@H]1C[C@H]1[C@@H]3CCC4=CC(=O)C=C[C@]4(C)[C@@]3(F)[C@@H](O)C[C@@]12C
inactive: [1] | [2] | [3] | [6]

C[C@]12CC[C@@H]3c4ccc(OS(=O)(=O)O)cc4CC[C@H]3[C@@H]1CCC2=O
inactive: [1] | [2] | [3] | [6]
